Inconclusive results are not listed. The source made the active and inactive calls. The call rests on the fitted dose curve; in most records, active means well fitted inhibition curve with a large enough effect; inconclusive means small, poorly fitted or top-dose-only effect; inactive means no such curve, though single readings can be large or run the other way.
experiment: qHTS Assay for Lipid Storage Modulators: S3 Assay against Probe and Analogs; conditions: Drosophila S3 cells, BODIPY lipid droplet fluorescence, 18-24 h, oleic acid added to induce droplets; series mostly up to 46.1 µM; activity, negative = lipid storage inhibition: at the top concentration
Source text: Storing lipids as a reservoir for energy or the anabolism of elementary metabolites is a common feature of probably all cells and is conserved from bacteria to humans. The universal cellular lipid storage organelle is the so-called lipid storage droplet (LD). Although ubiquitous, LDs share a simple structure composed of a hydrophobic core that harbors the storage lipids, which is shielded by a droplet-specific phospholipid monolayer to which proteins are attached. The current model of LD biogenesis involves an incorporation of the lipid core into the membrane leaflets of the endoplasmic reticulum (ER) followed by a subsequent budding-like maturation of a LD, which ultimately pinches off. Once released, LD volume can increase by localized lipogenesis or fusion of existing droplets. Storage lipids are re-mobilized enzymatically by lipase activity. Lipase regulation in the adipocyte is heavily studied and involves multiple components including catecholamine signaling, the LD-associated proteins Perilipin and comparative gene identification-58 (CGI-58) and at least two lipases named hormone sensitive lipase (HSL) and adipocyte triglyceride lipase (ATGL). LD regulation outside of the adipocyte is poorly understood and only few components are known. However, there is an urgent need to learn more about ectopic fat depots as mislocalized storage of lipids, for example in the liver or muscle, is an eminent health problem associated with insulin resistance or the metabolic syndrome. We developed a laser-scanning cytometer assay to enable 1,536-well screening and combined the results of the small molecules screen with an RNAi database based on lipid storage. In this assay we tested analogs of the probe against the original qHTS assay, which involved drosophila melanogaster cells (S3), to see if these small molecules could disrupt lipid storage. NIH Molecular Libraries Probe Production Centers Network [MLPCN] NIH Chemical Genomics Center [NCGC] MLPCN Grant: MH085686 Assay Submitter (PI): Mathias Beller, Max-Planck-Institut fur Biophysikalische Chemie
qHTS was performed with embryonic Drosophila S3 cells (Bloomington Drosophila Genomics Resource Center [DGRC]). We dispensed 4 uL of cells at 1.25 x 10^6 cells/mL into LoBase Aurora COC 1,536-well plates (black walled, clear bottom) with a bottle-valve solenoid-based dispenser (Aurora) to obtain 5,000 cells/well. Triacsin C (Sigma-Aldrich T-4540), an inhibitor of long-chain fatty acyl CoA synthetase that blocks synthesis of triglycerides, was used as a positive control for lipid under-storage. A total of 23 nL of compounds dissolved in DMSO at different concentrations were transferred to the assay plates using a Kalypsys pin tool equipped with a 1,536-pin array containing 10-nL slotted pins (FP1S10, 0.457-mm diameter, 50.8 mm long; V&P Scientific). The final DMSO concentration was 0.46%. One microliter of oleic acid at 400 uM (Calbiochem, #4954) was added to induce lipid droplet formation in the cells, and the plates were lidded with stainless steel rubber gasket lined lids containing pinholes. After 18-24 h incubation at 25 0C and 95% humidity, 4 uL of the BODIPY lipid dye 493/503 (1:2000, Molecular Probes) and the Cell Tracker Red CMTPX dye (Life Technologies, # 34552) were added to the wells to stain lipid droplets and enumerate cell number, respectively. Fluorescence was detected by excitation of the fluorophores with a 488-nm laser on an Acumen Explorer (TTP Lab Tech). The total intensity in channel 1 (500-530 nm) reflected lipid droplet accumulation. Cells were detected using channel 3 (575-640 nm) with 5-um width and 100-um depth filters. The ratio of the total intensity in PMT channel 1 over total intensity of channel 3 was also calculated. Percent activity was computed relative to an internal control (100% inhibited lipid droplet deposition due to the presence of 20 uM Triacsin C), which was added to 32 wells/plate.

| Compound | activity, negative = lipid storage inhibition | Potency |
| --- | --- | --- |
| CCOc1ccc(CCNC(=O)c2ccc(C(=O)c3ccccc3)cc2)cc1OCC | 46.7% (inactive) |  |
| CCOc1ccc(CCNC(=O)c2cc3ccncc3n2Cc2cccc(C)n2)cc1OCC | -100% (inactive) |  |
| CCOc1ccc(CCNC(=O)c2cc3sccc3n2CCN(C)C)cc1OCC |  | 2350 nM (active) |
| CCOc1ccc(CCNC(=O)c2cc3cnccc3n2Cc2cccc(C)n2)cc1OCC | -27.6% (inactive) |  |
| CCOc1ccc(CCNC(=O)c2cc3ccccc3n2Cc2cccc(C)c2)cc1OCC |  | 3.3 nM (active) |
| CCOc1ccc(CCNC(=O)c2cc3ccccc3n2Cc2ccccn2)cc1OCC |  | 118 nM (active) |
| CCOc1ccc(CCNC(=O)c2cc3ccccc3n2Cc2cccc(C)n2)cc1OCC |  | 13.2 nM (active) |
| CCOc1ccc(CCNC(=O)c2cc3ccccc3n2CCN2CCOCC2)cc1OCC | -100% (inactive) |  |
| CCOc1ccc(CCNC(=O)c2cc3sccc3n2Cc2ccc(F)cc2F)cc1OCC |  | 16.6 nM (active) |
| CCOc1ccc(CCNC(=O)c2ccccc2)cc1OCC | 33.3% (inactive) |  |
| CCOc1ccc(CCNC(=O)c2ccc(Oc3ccccc3)cc2)cc1OCC | 43.3% [at 38.8 µM] (inactive) |  |

Source: PubChem BioAssay AID652175 (National Center for Advancing Translational Sciences (NCATS), 2013)
